Source: PubChem (several laboratories)
A selection: hits, their analogues and other compounds. The true share with any hit is near 2.3%.
Calb FLC = affects C. albicans growth with fluconazole | C. albicans CaCi-2 (fluconazole-resistant clinical isolate) + fluconazole, Alamar Blue growth, 48 h | growth inhibition, % (concentration not given with the values) | 300,000 tested, 0.57% active;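 active = growth inhibition above about 58% in most replicates, limit read from the data, passing the limit was not always enough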;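 also: all wells also contain fluconazole at 8 µg/ml as a sub-toxic cotreatment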
IDE act = activators of human insulin-degrading enzyme in cells. P14735. HEK cells, FAbeta-B cleavage, fluorescence polarization; 0% vehicle, 100% cell-free pure enzyme wells. activation, % at 5.96 µM. 340,000 tested, 0.073% active. AID 493087;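 active = activation above the mean of all tested compounds plus 3 SD, set per screening campaign, cut at about 17% in these data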
Rin1-Abl PPI inh = inhibitors of human Rin1-Abl protein interaction; TR-FRET Rin1/Abl binding, biochemical; inhibition, % at 7.35 µM; 360,000 tested, 0.4% active; AID 588664; in the data active = inhibition above about 5%, passing the limit was not always enough
TPT1 inh = C. albicans TPT1 enzyme inhibition; recombinant caTPT1, FP RNA substrate dephosphorylation; inhibition, % at 5 µM; 300,000 tested, 0.81% active;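 active = inhibition above the mean of all tested compounds plus 3 SD, set per screening campaign, cut at about 24% in these data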
Rpn11 inh = Rpn11 (human) deubiquitinase inhibition. 360,000 tested, 0.59% active. AID 588493. inhibition, % at 20 µM. human 26S proteasome, Ub4-pepOG fluorescence polarization; 20S core pre-blocked with epoxomicin;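 active = inhibition at 20 µM, scaled to each plate's controls, above about 33%, limit read from the data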
Target sequence (O00487 whole entry, looked up): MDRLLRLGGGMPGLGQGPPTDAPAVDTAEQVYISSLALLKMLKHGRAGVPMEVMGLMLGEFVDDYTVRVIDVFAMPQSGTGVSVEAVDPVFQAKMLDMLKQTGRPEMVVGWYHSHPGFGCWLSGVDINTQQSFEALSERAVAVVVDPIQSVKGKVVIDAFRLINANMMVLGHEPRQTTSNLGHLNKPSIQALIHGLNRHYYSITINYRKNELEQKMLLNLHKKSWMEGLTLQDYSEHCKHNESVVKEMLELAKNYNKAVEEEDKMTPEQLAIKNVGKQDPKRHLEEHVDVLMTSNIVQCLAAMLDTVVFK
IDE inh = inhibits human insulin-degrading enzyme in HEK cells; 320,000 tested, 0.41% active; P14735; FAbetaB cleavage, fluorescence polarization; inhibition, % at 5.59 µM;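 active = percent inhibition above the average of all tested compounds plus 3 SD, set per screening campaign, cut at about 16% in these data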;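 also: IDE supplied by intact live HEK cells; FP after avidin binding of uncleaved biotin substrate so inhibition keeps polarization high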
TPT1 inh confirm = TPT1 (C. albicans) inhibition, confirmation; shares compounds with TPT1 inh; recombinant caTPT1, fluorescence polarization, RNase T1 coupled; inhibition, % at 5 µM; 2,400 tested, 74% active;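 active = inhibition above the primary screen limit, the mean inhibition of all tested compounds plus 3 SD, cut at about 25% in these data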
RNase T1 inh = RNase T1 inhibition in TPT1 counter-screen | inhibition, % at 5 µM | shares compounds with TPT1 inh | 2,400 tested, 83% active | RNase T1 cleavage, fluorescence polarization, 1536-well;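 active = inhibition above the solvent-only control well mean plus 3 SD, limit set per screening run, cut at about 23% in these data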;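 also: inhibitors block cleavage so intact labeled substrate keeps polarization high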
Target sequence (P00651 whole entry, looked up): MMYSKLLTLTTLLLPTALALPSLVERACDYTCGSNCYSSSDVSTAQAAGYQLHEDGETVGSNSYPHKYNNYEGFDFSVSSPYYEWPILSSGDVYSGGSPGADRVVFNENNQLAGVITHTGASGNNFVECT
IDE inh confirm = confirmation of human insulin-degrading enzyme inhibitors in cells. shares compounds with IDE inh. HEK cells, FAbetaB cleavage, fluorescence polarization. inhibition, % at 5.59 µM. 1,200 tested, 51% active. AID 435028;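 active = mean inhibition across triplicate wells above the cutoff set by the earlier primary insulin-degrading enzyme screen, cut at about 16% in these data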
HEK cytotox = HEK cell cytotoxicity, counter-screen for IDE inhibitors. shares compounds with IDE inh. HEK293 cytotoxicity, ATP luminescence. inhibition, % at 5.59 µM. 1,200 tested, 28% active; in the data active = inhibition above about 22%
Hits are given with their value.

How did Nn1c(COc2ccccc2F)nnc1SCC(=O)NCC1CCCO1 (configuration not stated) do in these assays?
Rin1-Abl PPI inh: inactive; Rpn11 inh: inactive

What do the screens show for `CCOC(=O)C1C(=O)C=C(/C=C/c2ccc(N(C)C)cc2)CC1c1ccccc1` (configuration not stated)?
Calb FLC: inactive; IDE act: inactive; Rin1-Abl PPI inh: inactive; TPT1 inh: 89.0; IDE inh: 40.4; TPT1 inh confirm: 77.0; RNase T1 inh: 79.8; IDE inh confirm: 129.3; HEK cytotox: 24.0

What do the screens show for `c1ccc(CN2CCOCCOCCOCCOCC2)cc1`?
Calb FLC: inactive; IDE act: inactive; Rin1-Abl PPI inh: inactive; TPT1 inh: inactive; Rpn11 inh: inactive; IDE inh: inactive

Results for N=C1/C(=C\c2coc3ccccc3c2=O)C(=O)N=C2SC=CN12 ?
Calb FLC: inactive; IDE act: inactive; Rin1-Abl PPI inh: inactive; TPT1 inh: 40.1; IDE inh: 48.1; TPT1 inh confirm: 33.5; RNase T1 inh: 46.7; IDE inh confirm: 80.2; HEK cytotox: inactive

Results for CC1(C(=O)NS(=O)(=O)c2ccc(Cl)cc2)CCN1C(=O)c1ccc(C2CCCCC2)cc1 (configuration not stated) ?
Rin1-Abl PPI inh: inactive; Rpn11 inh: inactive

Results for Oc1ccc(/C=C/c2ccc3ccccc3n2)cc1 ?
Calb FLC: inactive; IDE act: inactive; Rin1-Abl PPI inh: inactive; TPT1 inh: inactive; Rpn11 inh: inactive; IDE inh: inactive

What do the screens show for `Cc1cccc(OCC(=O)Nc2cccc(C(=O)Nc3ccccc3C(=O)O)c2)c1`?
Calb FLC: inactive; IDE act: inactive; Rin1-Abl PPI inh: inactive; TPT1 inh: inactive; Rpn11 inh: inactive; IDE inh: inactive

How did O=C1N/C(=N\S(=O)(=O)c2ccccc2)S/C1=C\c1cc([N+](=O)[O-])ccc1O do in these assays?
Calb FLC: inactive; IDE act: inactive; Rin1-Abl PPI inh: inactive; TPT1 inh: 76.1; IDE inh: 49.9; TPT1 inh confirm: 78.2; RNase T1 inh: 82.9; IDE inh confirm: 70.3; HEK cytotox: inactive

Results for O=C1N/C(=C/c2cccn2-c2ccc(F)cc2)C(=O)N1Cc1ccccc1F ?
Calb FLC: inactive; IDE act: inactive; Rin1-Abl PPI inh: inactive; TPT1 inh: inactive; Rpn11 inh: inactive; IDE inh: inactive

What do the screens show for `Oc1sc(C=Nc2ccccc2)c2ccccc12`?
Calb FLC: inactive; IDE act: inactive; Rin1-Abl PPI inh: inactive; TPT1 inh: 119.2; IDE inh: 25.9; TPT1 inh confirm: 104.9; RNase T1 inh: 104.0; IDE inh confirm: 29.6; HEK cytotox: inactive

How did O=C1c2cccc3c(N4CCCCC4)ccc(c23)C(=O)N1c1ccccc1O do in these assays?
Calb FLC: inactive; IDE act: inactive; Rin1-Abl PPI inh: inactive; TPT1 inh: 71.6; IDE inh: 88.7; TPT1 inh confirm: 38.9; RNase T1 inh: 50.4; IDE inh confirm: 152.2; HEK cytotox: inactive

What do the screens show for `c1ccc(Nc2ccccc2Nc2ccccn2)nc1`?
Calb FLC: inactive; IDE act: inactive; Rin1-Abl PPI inh: inactive; TPT1 inh: inactive; Rpn11 inh: inactive; IDE inh: inactive

How did O=C(N/N=C/c1c(O)ccc2ccccc12)c1cccnc1 do in these assays?
Calb FLC: 100.0; IDE act: inactive; Rin1-Abl PPI inh: inactive; TPT1 inh: 63.7; IDE inh: 62.9; TPT1 inh confirm: 99.2; RNase T1 inh: 98.4; IDE inh confirm: 64.1; HEK cytotox: 75.8

How did CCOc1ccccc1CNCCNCC(C)O (configuration not stated) do in these assays?
Calb FLC: inconclusive; IDE act: inactive; Rin1-Abl PPI inh: inactive; TPT1 inh: inactive; Rpn11 inh: inactive; IDE inh: inactive

How did Cc1ccc(N=C2NC(=O)/C(=C/c3cn(C)c4ccccc34)S2)cc1C do in these assays?
IDE act: inactive; Rin1-Abl PPI inh: inactive; TPT1 inh: 116.8; IDE inh: 18.8; TPT1 inh confirm: 121.1; RNase T1 inh: 125.0; IDE inh confirm: 52.1; HEK cytotox: inactive

How did Cc1nnc(-c2ccccc2)c(=O)n1/N=C/c1c(O)ccc2ccccc12 do in these assays?
Calb FLC: inactive; IDE act: inactive; Rin1-Abl PPI inh: inactive; TPT1 inh: 158.8; IDE inh: 53.5; TPT1 inh confirm: 78.9; RNase T1 inh: 84.4; IDE inh confirm: 39.8; HEK cytotox: 57.4

What do the screens show for `CCN(CC)c1ccc(/C=C2\C(=N)N3N=C(CC(=O)N4CCOCC4)SC3=NC2=O)cc1`?
Calb FLC: inactive; IDE act: inactive; Rin1-Abl PPI inh: inactive; TPT1 inh: 137.1; IDE inh: 19.9; TPT1 inh confirm: 173.8; RNase T1 inh: 164.1; IDE inh confirm: 36.5; HEK cytotox: inactive

Results for Cc1ccc(C)c(N=Cc2c(O)c3ccccc3oc2=O)c1 ?
Calb FLC: inactive; IDE act: inactive; Rin1-Abl PPI inh: inactive; TPT1 inh: inactive; Rpn11 inh: inactive; IDE inh: inactive

Results for COC(=O)c1c(NC(=O)CC2SC(N)=NC2=O)sc2c1CCC(C(C)(C)C)C2 (configuration not stated) ?
Calb FLC: inactive; IDE act: inactive; Rin1-Abl PPI inh: inactive; TPT1 inh: inactive; Rpn11 inh: inactive; IDE inh: inactive

What do the screens show for `C#CCOCCOCCOCCNc1nc(N2CCN(C(=O)CCCCCCCCCCNC(=O)[C@@H](CCSC)n3cc(CCO)nn3)CC2)nc(N2CCN(C(=O)CCCCCCCCCCNC(=O)[C@@H]([C@H](C)O)n3cc(C)nn3)CC2)n1`?
IDE act: inactive; Rin1-Abl PPI inh: inactive; TPT1 inh: inactive; Rpn11 inh: inactive; IDE inh: inactive

What do the screens show for `COc1ccccc1/C=C/C(=O)c1c2c(c(C)[nH]c1=O)CCCC2`?
Calb FLC: inactive; IDE act: inactive; Rin1-Abl PPI inh: inactive; TPT1 inh: inactive; Rpn11 inh: inactive; IDE inh: inactive

What do the screens show for `ClC(Cl)(Cl)C1=NCc2nnn(Cc3ccccc3)c2N1`?
Rin1-Abl PPI inh: inactive; Rpn11 inh: inactive

What do the screens show for `O=C(Nc1ccc(C(F)(F)F)cc1)c1csc(-c2ccncc2)n1`?
Calb FLC: inactive; IDE act: inactive; Rin1-Abl PPI inh: inactive; TPT1 inh: inactive; Rpn11 inh: inactive; IDE inh: inactive

Results for COc1cccc2sc3cc(NCc4ccc(C)o4)ccc3c(=O)c12 ?
IDE act: inactive; Rin1-Abl PPI inh: inactive; Rpn11 inh: inactive; IDE inh: inactive

How did CCOc1ccc(NC(=O)CN(C)C(=O)c2c(-c3ccccc3)noc2C)cc1OCC do in these assays?
IDE act: inactive; Rin1-Abl PPI inh: inactive; Rpn11 inh: inactive; IDE inh: inactive

How did CCN1C(=O)/C(=C/C=C2\N(CC)c3cc(S(=O)(=O)N(C)C)ccc3N2c2ccccc2)SC1=S do in these assays?
Calb FLC: inactive; IDE act: inactive; Rin1-Abl PPI inh: inactive; TPT1 inh: 135.7; IDE inh: 18.1; TPT1 inh confirm: 94.1; RNase T1 inh: 93.7; IDE inh confirm: 73.9; HEK cytotox: 32.1
